# In all, about 310,000 compounds went through this assay and about 2,200 (0.71%) showed an effect of 50% or more. The effect is printed as a negative number. This excerpt belongs to a sample that is enriched for strong results.
# Target: human ether-à-go-go-related gene (hERG) potassium channel (human, UniProt Q12809)
# Assay: primary screen, population patch clamp on CHO cells stably expressing hERG; higher = less effect of the substance
# Chain of human ether-à-go-go-related gene (hERG) potassium channel (Q12809 whole entry, looked up): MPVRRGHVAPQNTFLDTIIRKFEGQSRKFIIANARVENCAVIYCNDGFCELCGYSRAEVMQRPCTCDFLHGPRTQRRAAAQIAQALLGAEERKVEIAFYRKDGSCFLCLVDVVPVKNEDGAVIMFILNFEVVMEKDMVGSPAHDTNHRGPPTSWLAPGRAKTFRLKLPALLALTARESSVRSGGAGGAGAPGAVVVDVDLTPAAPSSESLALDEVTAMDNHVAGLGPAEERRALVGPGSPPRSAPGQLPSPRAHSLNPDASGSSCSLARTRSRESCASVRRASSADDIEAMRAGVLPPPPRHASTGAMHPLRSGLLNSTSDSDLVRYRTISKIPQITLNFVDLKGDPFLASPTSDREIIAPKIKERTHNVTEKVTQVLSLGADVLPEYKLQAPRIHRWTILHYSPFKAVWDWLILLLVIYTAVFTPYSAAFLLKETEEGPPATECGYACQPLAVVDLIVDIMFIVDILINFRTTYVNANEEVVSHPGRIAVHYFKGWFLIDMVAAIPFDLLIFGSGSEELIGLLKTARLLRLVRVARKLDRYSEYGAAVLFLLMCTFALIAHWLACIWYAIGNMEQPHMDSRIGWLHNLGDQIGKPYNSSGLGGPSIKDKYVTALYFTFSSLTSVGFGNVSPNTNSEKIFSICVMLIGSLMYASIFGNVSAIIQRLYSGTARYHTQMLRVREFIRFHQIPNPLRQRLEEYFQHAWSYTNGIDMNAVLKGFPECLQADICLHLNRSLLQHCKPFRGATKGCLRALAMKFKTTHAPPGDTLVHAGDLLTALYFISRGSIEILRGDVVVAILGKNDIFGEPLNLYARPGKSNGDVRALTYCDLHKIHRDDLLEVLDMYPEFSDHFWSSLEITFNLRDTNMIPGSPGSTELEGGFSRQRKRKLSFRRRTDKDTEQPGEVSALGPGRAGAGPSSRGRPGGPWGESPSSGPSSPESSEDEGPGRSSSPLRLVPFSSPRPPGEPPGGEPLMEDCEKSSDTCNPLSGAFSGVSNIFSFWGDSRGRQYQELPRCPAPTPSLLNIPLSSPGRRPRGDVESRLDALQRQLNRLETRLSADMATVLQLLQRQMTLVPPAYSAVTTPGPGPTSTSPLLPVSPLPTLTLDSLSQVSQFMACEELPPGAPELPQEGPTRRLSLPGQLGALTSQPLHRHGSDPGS
row,SMILES,"hERG current change (%, negative = inhibition) at 1uM"
1,CCN(C(=O)CSc1nc(-c2cccs2)nc2ccccc12)C1CCS(=O)(=O)C1 (centres unmarked),-78.4%
2,Cc1ccc(OCC(=O)NC(=S)Nc2ccc(Br)c(C)n2)cc1,5.89%
3,Cc1ccccc1OCCC(=O)Nc1ccc(S(=O)(=O)N(C)C2CCN(C)CC2)cc1,20.4%
4,COc1cc(CN2CCC(CO)(CCOc3ccccc3)CC2)cc(OC)c1OC,3.71%
5,CC(C)N(CCn1c(SCC(=O)N2CC(=O)Nc3ccccc32)nc2ccccc2c1=O)C(C)C,-72.5%
6,CCOC(=O)C1CCN(C2CCN(C(=O)c3oc4c(C)c(C)ccc4c3C)CC2)CC1,-15.6%
7,COc1cccc(-c2cccc(NC(=O)C3CCN(C4CCOCC4)CC3)c2)c1,-14.6%
8,CCC(=O)N1CCN(c2ccc(Cl)cc2NC(=O)c2cccc([N+](=O)[O-])c2)CC1,-32%
9,Cc1ccc(CN2C(=O)C3CCCN3c3ncccc32)cc1 (centres unmarked),12.7%
10,CC(=O)Nc1ccc(S(=O)(=O)NCC(=O)OCC(=O)N2CCc3ccccc32)cc1,2.85%
11,CC1CC(C)CN(C(=S)Nc2ccc(OC(F)F)cc2)C1 (centres unmarked),-45.1%
12,COc1ccc(CN2CCN(CCCc3ccccc3)C(CCO)C2)c(OC)c1 (centres unmarked),-39.7%
13,CCOC(=O)C1(Cc2ccc(Cl)cc2)CCN(C(=O)C2=NNC(=O)CC2)CC1,-61.2%
14,CCn1c(=O)c(CCC(=O)NCC2CCCO2)c(C)c2c(C)nn(-c3ccc(C)cc3)c21 (centres unmarked),19.9%
15,COCCN(C(=O)COC(=O)c1ccc2[nH]c(C)c(C)c2c1)c1c(N)n(Cc2ccccc2)c(=O)[nH]c1=O,7.98%
16,O=C(Oc1ccc(OC(=O)c2ccncc2)cc1)c1ccncc1,0.316%
17,C=CCN(c1ccccc1)S(=O)(=O)c1cccc(C(=O)NCC(c2ccccc2OC)N2CCCC2)c1 (centres unmarked),-12.9%
18,COc1ccc(C(=O)N/N=C/c2ccc(OC)c(CN3CCN(c4ccc(F)cc4)CC3)c2)cc1,-83.5%
19,COc1ccc(N2CCN(CCC(N)=O)CC2)cc1,14.6%
20,Cc1cc(/C([O-])=C(/C(=S)Nc2ccc(F)cc2)[n+]2ccccc2)c(C)n1-c1ccc(F)cc1,-1.77%
21,O=C(c1ccco1)N1CCN(Cc2nnc(-c3ccccc3)o2)CC1,-6.25%
22,COc1ccc(NC(=O)CN2CCN(CC(=O)Nc3ccc(F)cc3)CC2)cc1Cl,-88.6%
23,O=C(NN=C1C2CC3CC(C2)CC1C3)c1ccncc1,-0.112%
24,Cc1cc(N2CCN(Cc3nc(-c4ccc(F)cc4)oc3C)CC2)cc(C)n1,-27.2%
25,COCCn1c(=N)c(C(=O)NCc2ccco2)cc2c(=O)n3ccccc3nc21,-88%
26,CCCCn1c(SCC(=O)NCc2ccco2)nc2c(sc3ccccc32)c1=O,-4.7%
27,COc1ccc(CNC(=O)c2cc3c(=O)n4ccccc4nc3n(CC3CCCO3)c2=N)cc1 (centres unmarked),-80.4%

row,SMILES,"hERG current change (%, negative = inhibition) at 1uM"
1,O=C1N(Cc2cccnc2)C[C@@H]2C[C@@H](c3cccc(OC4CCCC4)c3)N3CCC[C@@]123,-53.3%
2,CC1CC(C)CN(C(=O)c2cc3cc(Br)cc(Br)c3o2)C1 (centres unmarked),11.6%
3,CCCCN(CCCC)c1nc(-c2ccncc2)nc2ccccc12,12%
4,CCc1cc(=O)oc2c(C)c(OCC(=O)NCCCn3ccnc3)ccc12,5.28%
5,CC1CN(CC(O)COc2ccc(C#N)cc2)CCN1CC(O)COc1ccc(C#N)cc1 (centres unmarked),-86.2%
6,N#C/C(=C/c1ccc(-c2ccc(C(=O)O)c(Cl)c2)o1)C(=O)NCC1CCCO1 (centres unmarked),10.3%
7,COc1ccc(C(=O)CCN2CCN(c3ccccc3OC)CC2)cc1.Cl,-4.48%
8,O=C(Nc1cccc(Cl)c1N1CCOCC1)c1ccc(Br)o1,4.08%
9,Cc1ccc2c(c1)N(C(=O)CCC(=O)NCCCN1CCN(C)CC1)CC(C)O2 (centres unmarked),8.82%
10,CCOC(=O)c1c(NC(=O)c2ccccc2C(=O)O)sc2c1CCCC2,16.3%
11,O=C(/C=C/c1ccc(Cl)cc1)N1CCN(Cc2ccccc2)CC1,-12.8%
12,COc1ccc(-c2cc(C(F)(F)F)n3nc(C(=O)N4CCCCC4)cc3n2)cc1,4.13%
13,O=C(Nc1cccc2ccccc12)/C(=C/c1cccc([N+](=O)[O-])c1)NC(=O)c1cccs1,-37.8%
14,Nc1ccc(-n2nnnc2-c2ccco2)cc1,11.1%
15,CN(C)CCCNCC(=O)Nc1ccc(Cl)cc1C(=O)c1ccccc1.O=C(O)C(=O)O,-21.2%
16,COc1cc(CN2CCC(n3nccc3NC(=O)C3CCOC3)CC2)ccc1F (centres unmarked),2.37%
17,CN1CCN(C(=O)/C(=C/c2ccco2)NC(=O)c2ccccc2)CC1,-37.1%
18,CN(C)CCCN(C(=O)c1ccco1)c1nc2c(F)cc(F)cc2s1.Cl,-60.2%
19,O=C(O)C(=O)O.O=C(c1ccc([N+](=O)[O-])cc1)N1CCN(Cc2ccccc2[N+](=O)[O-])CC1,-70.1%
20,Cl.O=C(NCCN1CCCC1)c1ccc(Cl)cc1Cl,16.6%
21,CCc1ccc(CN(C)CCc2ccccn2)cc1,-34.7%
22,COc1ccc(S(=O)(=O)N2CCN(C/C=C/c3ccccc3)CC2)cc1F,8.5%
23,O=C(OCC(=O)N1CCCC1)c1c2c(nc3ccccc13)CCCCC2,9.48%
24,COc1cccc(CNC(=O)CCC2CCCN(C/C=C/c3ccccc3OC)C2)c1 (centres unmarked),-34.5%
25,CCOC(=O)CSc1nnc(COc2cccc(C)c2)o1,10.6%
26,COc1ccc2nc(C)cc(NCCN3CCOCC3)c2c1,12.3%
27,COc1ccc(/C=N\NC(=O)c2ccccc2F)cc1COc1ccc(F)cc1,16.6%

row,SMILES,"hERG current change (%, negative = inhibition) at 1uM"
1,COc1ccc(C(=O)NC2CC2)cc1OC1CCN(Cc2ccccc2)CC1,-82.9%
2,CCCCNC(=O)CCCn1c(=S)[nH]c2cc3c(cc2c1=O)OCO3,19.2%
3,Cc1nc2ccccc2c2oc(C(=O)N3CCN(C(=O)c4ccco4)CC3)cc12,-23.2%
4,CN(CC1CCCN(CCc2cccc(C(F)(F)F)c2)C1)C(=O)c1ccc2nc[nH]c2c1 (centres unmarked),5.78%
5,COc1cc(C(=O)OCC(=O)N2CCC(Cc3ccccc3)CC2)cc(OC)c1OC,13.4%
6,COc1ccc(CNC(=O)c2cc(COc3c(F)cccc3F)on2)cc1OC,7.12%
7,CC(Sc1nc2ccc(Br)cc2[nH]1)C(=O)O (centres unmarked),-11.3%
8,CC(=O)N1CCN(C(=O)c2ccc(OC3CCN(CCc4ccccc4)CC3)cc2)CC1,14.6%
9,Cc1ccc(Nc2nc(N)nc(CN3CCCCCC3)n2)cc1,-45.2%
10,CCCc1n[nH]c2c1/C(=N\OCC)CC(C)(C)C2,12.8%
11,C/C(N)=C(/C#N)C(=O)CSc1nc2cc(Cl)ccc2s1,-7.65%
12,CC(C)c1ccc(NC(=O)c2ccc3c(c2)C(=O)N(Cc2cccnc2)C3=O)cc1,8.25%
13,COc1ccc(C(CCN2CCOCC2)c2c(OC)cc(OC)c3c(C)cc(=O)oc23)cc1 (centres unmarked),-32.6%
14,OCCNc1c2ccccc2nc2ccccc12,-3.35%
15,Cc1cc(=O)n2nc(N3CCC(C(=O)NCc4cccnc4)CC3)sc2n1,6.87%
16,COc1ccccc1NC(=O)C(C)N1CCN(C/C=C/c2ccccc2)CC1 (centres unmarked),-75.2%
17,CCOC(=O)c1[nH]c2ccc(F)cc2c1NC(=O)CN1CCc2cc(OC)c(OC)cc2C1,11.2%
18,c1ccc(-c2nc(NC3CCCC3)c3ccccc3n2)cc1,18.4%
19,COc1cccc(OC)c1CN1CCCC(C(=O)c2ccccc2SC)C1 (centres unmarked),-37.8%
20,Cc1oc(-c2ccc(Cl)cc2)nc1CN1CCC(C(=O)N2CCN(Cc3ccccc3)CC2)CC1,-48.1%
21,COc1cc(CN2CCC(n3nccc3NC(=O)c3ccccc3OC)CC2)ccc1F,-77.6%
22,CCOC(=O)N1CCN(C(=O)c2sc3nc(-c4ccc(F)cc4)cn3c2C)CC1,-22.3%
23,COc1ccc(C(=O)CCN2CCN(c3ccc(OC)cc3)CC2)cc1,-74.1%
24,O=C1CC(c2ccc(Cl)cc2)CC(O)=C1C=NCCO (centres unmarked),10.6%
25,CCOc1ccc(C(=S)N2CCOCC2)cc1,5.79%
26,CCOC(=O)c1oc2ccccc2c1NC(=O)c1cccs1,0.447%

# — publication PMC4336329 (PLoS ONE, 2015)
